This is an account of results in article PMC7862700, “An all-to-all approach to the identification of sequence-specific readers for epigenetic DNA modifications on cytosine”.

What all share (experiment): DAPPL (digital affinity profiling via proximity ligation, sequencing); 10 mM Tris-HCl pH 7.5, 50 mM NaCl, 1 mM DTT, 4% glycerol, room temperature, 30 min; GST-TFs on glutathione beads, 16-mer random dsDNA library, 0.1% formaldehyde crosslink after washing; high values mean tight binding
What all share (settings): protein: recombinant; tags: N-terminal GST; dsDNA, one strand shown

In one test the target is T1, FLI1 (Homo sapiens, UniProt Q01543 1-452).
T1 sequence: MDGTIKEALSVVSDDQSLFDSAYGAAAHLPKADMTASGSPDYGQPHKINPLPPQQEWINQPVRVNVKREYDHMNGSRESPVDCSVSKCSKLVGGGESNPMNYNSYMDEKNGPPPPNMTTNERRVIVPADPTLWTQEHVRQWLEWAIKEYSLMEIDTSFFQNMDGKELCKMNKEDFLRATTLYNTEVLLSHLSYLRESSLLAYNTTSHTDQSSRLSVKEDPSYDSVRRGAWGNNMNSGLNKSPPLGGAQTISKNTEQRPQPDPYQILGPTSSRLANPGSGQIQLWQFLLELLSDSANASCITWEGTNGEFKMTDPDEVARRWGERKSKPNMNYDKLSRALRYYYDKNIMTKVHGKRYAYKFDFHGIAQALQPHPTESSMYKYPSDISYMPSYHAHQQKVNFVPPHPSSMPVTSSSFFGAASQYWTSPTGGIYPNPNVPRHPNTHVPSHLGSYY
The gist of the method:
(§1)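 Binding signal is given per hexamer as its read frequency for a factor divided by its frequency in the tag-only sample. GST-fused human transcription factors were expressed in yeast, captured on glutathione beads, barcoded with DNA and pooled with that sample, then incubated with 200 nmole of a 16-mer random double-stranded DNA library in Tris/NaCl/DTT/glycerol buffer for 30 min at room temperature. The pools were then washed, crosslinked, proximity-ligated, amplified by PCR and sequenced on an Illumina NextSeq500.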

In a further test the target is T2, ELK1 (Homo sapiens, UniProt P19419 1-428).
T2 sequence: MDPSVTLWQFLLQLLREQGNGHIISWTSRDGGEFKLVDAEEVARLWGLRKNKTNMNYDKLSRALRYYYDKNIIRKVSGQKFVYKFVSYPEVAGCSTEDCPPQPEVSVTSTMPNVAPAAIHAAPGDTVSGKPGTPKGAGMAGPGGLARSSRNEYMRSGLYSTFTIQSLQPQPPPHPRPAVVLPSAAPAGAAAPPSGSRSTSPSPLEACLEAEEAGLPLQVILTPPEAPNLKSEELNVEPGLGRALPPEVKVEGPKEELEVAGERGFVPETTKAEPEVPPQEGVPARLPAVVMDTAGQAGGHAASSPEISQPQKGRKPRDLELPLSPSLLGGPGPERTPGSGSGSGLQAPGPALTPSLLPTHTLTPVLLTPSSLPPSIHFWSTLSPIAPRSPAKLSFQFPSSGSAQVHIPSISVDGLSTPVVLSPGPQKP
The gist of the method:
as §1

For the next test, the target named is T3, GABPA (Homo sapiens, UniProt Q06546 1-454).
T3 sequence: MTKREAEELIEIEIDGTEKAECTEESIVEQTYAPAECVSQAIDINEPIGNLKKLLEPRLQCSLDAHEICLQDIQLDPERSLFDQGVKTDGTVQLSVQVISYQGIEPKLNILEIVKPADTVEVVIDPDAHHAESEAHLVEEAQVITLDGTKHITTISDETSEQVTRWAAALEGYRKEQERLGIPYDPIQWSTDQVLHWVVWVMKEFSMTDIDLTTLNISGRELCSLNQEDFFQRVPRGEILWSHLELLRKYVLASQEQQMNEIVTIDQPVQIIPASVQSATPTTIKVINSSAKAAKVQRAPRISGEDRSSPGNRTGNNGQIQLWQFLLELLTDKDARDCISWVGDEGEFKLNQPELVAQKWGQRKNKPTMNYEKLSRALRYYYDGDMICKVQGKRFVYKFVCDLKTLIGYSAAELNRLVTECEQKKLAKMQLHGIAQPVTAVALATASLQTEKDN
The gist of the method:
as §1

The target in the next test is T4, ERG (Homo sapiens, UniProt P11308 1-479).
T4 sequence: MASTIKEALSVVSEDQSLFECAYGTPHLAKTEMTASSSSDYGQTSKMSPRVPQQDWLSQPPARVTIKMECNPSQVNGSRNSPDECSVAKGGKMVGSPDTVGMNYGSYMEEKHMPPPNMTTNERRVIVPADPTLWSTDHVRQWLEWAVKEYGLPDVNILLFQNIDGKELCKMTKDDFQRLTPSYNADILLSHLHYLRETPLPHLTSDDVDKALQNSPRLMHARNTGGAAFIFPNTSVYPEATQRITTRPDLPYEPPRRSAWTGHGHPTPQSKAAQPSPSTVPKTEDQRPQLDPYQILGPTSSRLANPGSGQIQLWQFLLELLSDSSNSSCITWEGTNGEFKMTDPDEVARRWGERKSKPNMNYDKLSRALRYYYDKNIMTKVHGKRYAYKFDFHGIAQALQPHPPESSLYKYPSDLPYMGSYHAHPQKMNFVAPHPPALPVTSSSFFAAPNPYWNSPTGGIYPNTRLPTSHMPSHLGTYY
The gist of the method: as §1

Another test addresses ELF1 (Homo sapiens, UniProt P32519 1-619). The gist of the method:
as §1

A further test deals with T5, EHF (Homo sapiens, UniProt Q9NZC4 1-300).
T5 sequence: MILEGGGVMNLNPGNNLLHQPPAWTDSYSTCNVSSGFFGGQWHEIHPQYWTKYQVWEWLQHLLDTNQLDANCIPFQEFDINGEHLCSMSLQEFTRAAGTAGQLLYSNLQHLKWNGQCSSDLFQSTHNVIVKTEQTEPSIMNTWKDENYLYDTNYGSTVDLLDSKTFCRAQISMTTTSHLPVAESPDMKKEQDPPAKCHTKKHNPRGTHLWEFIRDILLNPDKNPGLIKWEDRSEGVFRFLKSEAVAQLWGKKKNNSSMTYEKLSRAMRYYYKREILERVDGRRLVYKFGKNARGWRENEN
In short, it runs like this: as §1

The next test has as its target SPI1 (Homo sapiens, UniProt P17947 1-270). The gist of the method: as §1
The next test has as its target SPIB (Homo sapiens, UniProt Q01892 1-262). In short, it runs like this:
as §1

In another test the target is T6, ELK3 (Homo sapiens, UniProt P41970 1-407).
T6 sequence: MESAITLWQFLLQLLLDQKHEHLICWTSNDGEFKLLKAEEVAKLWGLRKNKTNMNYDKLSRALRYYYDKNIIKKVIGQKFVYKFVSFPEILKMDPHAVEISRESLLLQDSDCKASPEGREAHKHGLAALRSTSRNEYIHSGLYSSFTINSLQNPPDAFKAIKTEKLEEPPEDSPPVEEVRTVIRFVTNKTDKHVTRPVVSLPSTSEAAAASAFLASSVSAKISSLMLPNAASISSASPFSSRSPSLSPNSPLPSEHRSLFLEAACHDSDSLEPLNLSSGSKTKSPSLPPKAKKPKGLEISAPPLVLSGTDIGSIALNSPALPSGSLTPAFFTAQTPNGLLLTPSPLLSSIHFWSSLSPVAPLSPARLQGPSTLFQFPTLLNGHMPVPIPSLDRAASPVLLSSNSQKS
The gist of the method: as §1

The next test concerns the target T7, FEV (Homo sapiens, UniProt Q99581 1-238).
T7 sequence: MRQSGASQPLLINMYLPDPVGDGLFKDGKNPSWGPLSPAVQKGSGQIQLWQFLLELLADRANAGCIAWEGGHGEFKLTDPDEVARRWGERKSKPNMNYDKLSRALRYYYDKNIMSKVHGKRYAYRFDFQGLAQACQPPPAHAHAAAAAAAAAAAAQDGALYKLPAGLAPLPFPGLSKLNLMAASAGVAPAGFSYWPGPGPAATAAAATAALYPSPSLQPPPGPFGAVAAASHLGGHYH
In short, it runs like this:
as §1

Another test has as its target ETV5 (Homo sapiens, UniProt P41161 1-510). The gist of the method: as §1
In another test the target is T8, SPIC (Homo sapiens, UniProt Q8N5J4 1-248).
T8 sequence: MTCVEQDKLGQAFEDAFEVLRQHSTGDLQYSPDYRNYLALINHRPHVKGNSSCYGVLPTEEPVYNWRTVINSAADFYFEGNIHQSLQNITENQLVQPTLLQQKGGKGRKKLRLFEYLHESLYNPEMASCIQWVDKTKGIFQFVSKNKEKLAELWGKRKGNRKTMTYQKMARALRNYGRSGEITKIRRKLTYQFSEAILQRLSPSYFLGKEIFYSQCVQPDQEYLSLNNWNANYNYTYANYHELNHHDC
The gist of the method: as §1

The target in the next test is ELF4 (Homo sapiens, UniProt Q99607 1-663). The gist of the method: as §1
For another test, the target named is T9, ELK4 (Homo sapiens, UniProt P28324-2 1-405).
T9 sequence: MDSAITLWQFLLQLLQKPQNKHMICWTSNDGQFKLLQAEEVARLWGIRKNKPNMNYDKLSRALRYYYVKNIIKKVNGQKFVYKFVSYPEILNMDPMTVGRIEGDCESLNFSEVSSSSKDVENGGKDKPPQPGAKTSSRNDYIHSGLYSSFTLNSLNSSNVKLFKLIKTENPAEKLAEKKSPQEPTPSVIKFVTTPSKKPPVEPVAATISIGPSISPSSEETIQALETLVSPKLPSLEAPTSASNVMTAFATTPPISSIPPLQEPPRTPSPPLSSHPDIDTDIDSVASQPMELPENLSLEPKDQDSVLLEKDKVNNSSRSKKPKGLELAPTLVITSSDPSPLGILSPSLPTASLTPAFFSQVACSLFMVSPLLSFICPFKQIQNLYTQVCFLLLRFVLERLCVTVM
The gist of the method: as §1

The target in a further test is T10, ETV2 (Homo sapiens, UniProt O00321 1-342).
T10 sequence: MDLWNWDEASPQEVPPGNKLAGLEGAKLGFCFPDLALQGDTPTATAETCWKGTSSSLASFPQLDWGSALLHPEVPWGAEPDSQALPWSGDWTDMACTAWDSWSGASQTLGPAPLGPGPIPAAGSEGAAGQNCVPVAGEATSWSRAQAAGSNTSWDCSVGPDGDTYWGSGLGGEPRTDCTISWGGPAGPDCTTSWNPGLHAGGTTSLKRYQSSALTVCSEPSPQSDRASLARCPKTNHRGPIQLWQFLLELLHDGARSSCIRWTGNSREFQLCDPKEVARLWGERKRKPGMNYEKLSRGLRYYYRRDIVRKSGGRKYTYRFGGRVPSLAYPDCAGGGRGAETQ
In short, it runs like this:
as §1

The target of a further test is T11, ELF3 (Homo sapiens, UniProt P78545 1-371).
T11 sequence: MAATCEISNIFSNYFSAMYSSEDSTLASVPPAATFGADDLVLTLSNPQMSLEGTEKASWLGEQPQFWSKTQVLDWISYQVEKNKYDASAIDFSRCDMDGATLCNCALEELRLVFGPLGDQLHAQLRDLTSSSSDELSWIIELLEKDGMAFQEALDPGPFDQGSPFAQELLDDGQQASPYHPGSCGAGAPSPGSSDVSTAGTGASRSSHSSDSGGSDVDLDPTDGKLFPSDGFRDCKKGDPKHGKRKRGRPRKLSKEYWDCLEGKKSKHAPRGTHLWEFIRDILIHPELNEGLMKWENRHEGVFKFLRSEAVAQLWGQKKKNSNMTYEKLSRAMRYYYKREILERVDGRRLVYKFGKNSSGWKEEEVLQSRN
The gist of the method:
as §1

The next test has as its target ETV1 (Homo sapiens, UniProt P50549 1-477). The gist of the method:
as §1

ELF1, sequence (P32519 whole entry): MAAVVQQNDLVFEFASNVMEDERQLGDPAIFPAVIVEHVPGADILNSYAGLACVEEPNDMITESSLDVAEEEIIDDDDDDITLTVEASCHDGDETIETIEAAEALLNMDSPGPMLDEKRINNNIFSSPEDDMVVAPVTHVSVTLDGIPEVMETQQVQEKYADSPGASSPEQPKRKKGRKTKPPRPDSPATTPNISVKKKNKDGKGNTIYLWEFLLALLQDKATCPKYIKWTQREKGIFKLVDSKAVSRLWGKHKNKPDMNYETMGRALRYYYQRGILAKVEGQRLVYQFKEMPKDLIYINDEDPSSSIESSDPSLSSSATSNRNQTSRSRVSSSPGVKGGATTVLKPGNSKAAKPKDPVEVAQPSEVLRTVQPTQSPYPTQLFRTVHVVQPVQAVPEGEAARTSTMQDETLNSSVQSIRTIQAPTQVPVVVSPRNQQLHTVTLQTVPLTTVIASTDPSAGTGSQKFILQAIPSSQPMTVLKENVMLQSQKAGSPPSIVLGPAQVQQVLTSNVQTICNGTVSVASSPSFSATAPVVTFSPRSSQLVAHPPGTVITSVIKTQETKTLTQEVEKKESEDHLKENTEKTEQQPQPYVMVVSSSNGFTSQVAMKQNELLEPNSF
ETV5, sequence (P41161 whole entry): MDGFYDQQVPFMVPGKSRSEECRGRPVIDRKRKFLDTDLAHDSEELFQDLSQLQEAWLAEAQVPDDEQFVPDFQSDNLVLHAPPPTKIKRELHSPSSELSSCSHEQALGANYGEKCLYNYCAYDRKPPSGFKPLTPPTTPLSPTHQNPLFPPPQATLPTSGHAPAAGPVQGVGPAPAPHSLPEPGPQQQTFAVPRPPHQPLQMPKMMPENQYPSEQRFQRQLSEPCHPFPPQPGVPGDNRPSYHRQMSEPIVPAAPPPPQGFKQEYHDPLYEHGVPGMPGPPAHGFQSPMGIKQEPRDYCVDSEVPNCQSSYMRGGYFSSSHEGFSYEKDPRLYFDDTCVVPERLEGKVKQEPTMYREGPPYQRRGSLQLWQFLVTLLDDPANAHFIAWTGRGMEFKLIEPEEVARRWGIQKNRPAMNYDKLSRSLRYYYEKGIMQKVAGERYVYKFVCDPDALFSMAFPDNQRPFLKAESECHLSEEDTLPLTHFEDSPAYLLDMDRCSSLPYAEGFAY
ELF4, sequence (Q99607 whole entry): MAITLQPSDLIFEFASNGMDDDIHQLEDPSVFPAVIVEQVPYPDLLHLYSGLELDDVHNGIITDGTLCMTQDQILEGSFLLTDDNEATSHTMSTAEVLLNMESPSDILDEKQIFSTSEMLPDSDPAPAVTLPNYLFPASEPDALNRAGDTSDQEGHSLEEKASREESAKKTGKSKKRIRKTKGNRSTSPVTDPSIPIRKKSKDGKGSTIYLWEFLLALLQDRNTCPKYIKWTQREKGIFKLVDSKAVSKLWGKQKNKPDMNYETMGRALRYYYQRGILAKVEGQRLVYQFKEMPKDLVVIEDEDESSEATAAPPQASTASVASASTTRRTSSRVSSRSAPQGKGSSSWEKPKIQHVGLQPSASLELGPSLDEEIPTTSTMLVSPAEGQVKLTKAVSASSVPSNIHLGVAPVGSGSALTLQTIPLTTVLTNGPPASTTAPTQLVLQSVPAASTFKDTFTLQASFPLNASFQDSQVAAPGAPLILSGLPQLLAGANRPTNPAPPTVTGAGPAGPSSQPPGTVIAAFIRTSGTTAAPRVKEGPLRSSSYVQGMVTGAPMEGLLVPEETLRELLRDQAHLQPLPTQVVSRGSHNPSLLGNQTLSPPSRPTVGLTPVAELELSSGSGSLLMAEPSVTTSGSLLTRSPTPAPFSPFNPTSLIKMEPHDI
SPIB, sequence (Q01892 whole entry): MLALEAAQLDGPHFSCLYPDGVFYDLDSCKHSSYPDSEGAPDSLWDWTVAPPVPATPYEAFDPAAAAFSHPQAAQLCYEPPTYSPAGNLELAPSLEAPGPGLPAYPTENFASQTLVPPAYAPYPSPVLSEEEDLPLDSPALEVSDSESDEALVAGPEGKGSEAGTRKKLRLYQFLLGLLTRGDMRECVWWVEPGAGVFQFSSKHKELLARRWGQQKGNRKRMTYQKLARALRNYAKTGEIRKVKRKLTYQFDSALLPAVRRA
ETV1, sequence (P50549 whole entry): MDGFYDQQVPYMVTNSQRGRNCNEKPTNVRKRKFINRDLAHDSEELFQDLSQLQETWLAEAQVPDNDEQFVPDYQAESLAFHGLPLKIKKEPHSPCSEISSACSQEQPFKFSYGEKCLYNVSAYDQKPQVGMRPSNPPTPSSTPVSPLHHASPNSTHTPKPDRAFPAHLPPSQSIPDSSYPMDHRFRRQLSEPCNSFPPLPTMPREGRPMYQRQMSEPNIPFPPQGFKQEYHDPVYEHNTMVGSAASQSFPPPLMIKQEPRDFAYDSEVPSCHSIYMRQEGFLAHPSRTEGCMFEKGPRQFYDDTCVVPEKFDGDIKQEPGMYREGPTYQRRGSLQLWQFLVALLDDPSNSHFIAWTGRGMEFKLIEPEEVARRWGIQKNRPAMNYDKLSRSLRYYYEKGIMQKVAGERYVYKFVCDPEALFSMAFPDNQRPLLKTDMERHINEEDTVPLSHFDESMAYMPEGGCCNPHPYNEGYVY

Turning to GCCACT, the binding signal with FLI1 is 1.17 fold enrichment (6-mer frequency, TF over GST control); in the test with ELK1 it was 1.2 fold enrichment (6-mer frequency, TF over GST control); in the test with GABPA, 1.16 fold enrichment (6-mer frequency, TF over GST control); with ERG, 1.23 fold enrichment (6-mer frequency, TF over GST control); with ELF1, 1.23 fold enrichment (6-mer frequency, TF over GST control); with EHF, 1.1 fold enrichment (6-mer frequency, TF over GST control). The binding signal was 1.17 fold enrichment (6-mer frequency, TF over GST control) with SPI1; 1.06 fold enrichment (6-mer frequency, TF over GST control) in the test with SPIB; 1.26 fold enrichment (6-mer frequency, TF over GST control) with ELK3; 1.31 fold enrichment (6-mer frequency, TF over GST control) in the test with FEV; 1.2 fold enrichment (6-mer frequency, TF over GST control) with ETV5; 1.12 fold enrichment (6-mer frequency, TF over GST control) with SPIC. Besides, the binding signal with ELF4 is 1.21 fold enrichment (6-mer frequency, TF over GST control); with ELK4, 1.24 fold enrichment (6-mer frequency, TF over GST control); with ETV2, 1.15 fold enrichment (6-mer frequency, TF over GST control); with ELF3, 1.1 fold enrichment (6-mer frequency, TF over GST control); with ETV1 it was 1.22 fold enrichment (6-mer frequency, TF over GST control).
